In PubChem BioAssay (NCI) one finds growth data, which are given here for 7 compounds.

This is part of a sample that, as a whole, favours compounds with a hit. Of some 83,000 tested, about 20% had one in any assay.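 Growth was measured after 48 h exposure to one concentration of compound in 96-well plates. Values under 10 count as active.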 A number with no mark means an inactive call. Active and inactive are the calls of the source.

Some test systems named below: HCT-15 colon; HT29 colon; SNB-75 CNS; SNB-19 CNS; U251 CNS; PC-3 prostate; SK-MEL-5 melanoma; UACC-62 melanoma; LOX IMVI melanoma; SK-MEL-28 melanoma; SK-MEL-2 melanoma; EKVX NSCLC; SN12C renal; UO-31 renal; TK-10 renal; ACHN renal; A498 renal; CCRF-CEM leukemia; MOLT-4 leukemia; SR leukemia.
Test in all cases: NCI-60 one-dose screen, 48 h (100 = growth as untreated, 0 = no growth, -100 = all killed)
What all share (conditions): 10 µM unless noted

`CCCCc1ccc(N=Nc2ccc(OCC[N+](C)(C)C)cc2)cc1`: the growth in the experiment on HCT-15 colon is 61%; in the experiment with HT29 colon, 26.3%; with SNB-75 CNS, 15.4%; in the experiment with SNB-19 CNS, 1.8% (active); in the experiment on U251 CNS, -51.1% (active); in the experiment with PC-3 prostate, 24.2%. Besides, the growth in the experiment with SK-MEL-5 melanoma is 89.4%; in the experiment on UACC-62 melanoma, 53.9%; in the experiment with LOX IMVI melanoma, 33.6%; in the experiment with SK-MEL-28 melanoma it was 88.9%; in the experiment on SK-MEL-2 melanoma, 93.6%; in the experiment with EKVX NSCLC it was 85.1%. In addition, the growth with SN12C renal is 31%; in the experiment with UO-31 renal, 88.1%; with TK-10 renal, 31.3%; in the experiment with ACHN renal, 67%; in the experiment with A498 renal, 67.5%; in the experiment with CCRF-CEM leukemia, 62.4%. Further, the growth was 57.2% in the experiment on MOLT-4 leukemia and 76% with SR leukemia.

On to `COc1ccc(NC(=O)c2ccc(Nc3ncnc4[nH]c(C)c(C)c34)cc2)cc1`, for which the growth with HCT-15 colon was 103%; with HT29 colon it was 103%; in the experiment with SNB-75 CNS it was 93.5%; in the experiment with SNB-19 CNS it was 105%; in the experiment with U251 CNS, 101%; with PC-3 prostate it was 109%. In addition, the growth with SK-MEL-5 melanoma is 98.6%; in the experiment on UACC-62 melanoma, 99.6%; with LOX IMVI melanoma, 104%; in the experiment with SK-MEL-28 melanoma it was 102%; in the experiment on SK-MEL-2 melanoma, 99.2%; with EKVX NSCLC it was 102%. Besides, the growth in the experiment on SN12C renal was 95.6%; in the experiment on UO-31 renal it was 97.5%; in the experiment on TK-10 renal, 93.7%; in the experiment with ACHN renal, 107%; with A498 renal, 92.7%; with CCRF-CEM leukemia it was 112%. Further, the growth was 95.1% with MOLT-4 leukemia and 89.3% in the experiment on SR leukemia.

As to `Cc1cc(C)nc(NS(=O)(=O)c2ccc(Nc3ccc4c5c(n(CCCN(C)C)c(=O)c4c3)-c3ccccc3C5=O)cc2)n1`, the growth is 90.3% in the experiment with HCT-15 colon; 74.8% in the experiment on HT29 colon; 79.5% with SNB-75 CNS; 91% with SNB-19 CNS; 75.3% with U251 CNS; 86.3% with PC-3 prostate. The growth in the experiment on SK-MEL-5 melanoma was 85.6%; in the experiment with UACC-62 melanoma it was 93.3%; in the experiment with LOX IMVI melanoma it was 72.6%; with SK-MEL-28 melanoma, 117%; in the experiment on SK-MEL-2 melanoma it was 108%; with EKVX NSCLC it was 90.5%. The growth with SN12C renal is 85%; with UO-31 renal, 88.9%; in the experiment on TK-10 renal it was 87.9%; in the experiment with ACHN renal it was 89.7%; with A498 renal it was 90.7%; with CCRF-CEM leukemia, 42.2%. Also, the growth in the experiment with MOLT-4 leukemia is 15.2%; in the experiment on SR leukemia, 23.4%.

Take `Cc1nc(C)c(C)nc1C`: the growth in the experiment on HCT-15 colon is 109%; with HT29 colon, 97%; with SNB-75 CNS it was 101%; in the experiment on SNB-19 CNS, 99.2%; in the experiment on U251 CNS, 96.7%; in the experiment on PC-3 prostate it was 98.3%. For the same compound, the growth in the experiment with SK-MEL-5 melanoma was 102%; with UACC-62 melanoma it was 101%; in the experiment with LOX IMVI melanoma, 101%; with SK-MEL-28 melanoma, 113%; in the experiment with SK-MEL-2 melanoma it was 97.9%; in the experiment on EKVX NSCLC, 109%. For the same compound, the growth in the experiment with SN12C renal is 101%; in the experiment on UO-31 renal, 93.4%; with TK-10 renal, 95.7%; in the experiment with ACHN renal it was 114%; in the experiment on A498 renal it was 102%; in the experiment with CCRF-CEM leukemia it was 89.5%. Besides, the figures for the growth in the experiment on MOLT-4 leukemia and with SR leukemia were 99.8% and 108%, respectively.

Regarding `COc1cc(-c2nn(-c3ccc(Br)cc3)cc2CO)ccc1O`, the growth in the experiment with HCT-15 colon is 87.4%; in the experiment on HT29 colon, 88.8%; with SNB-75 CNS, 87.7%; with SNB-19 CNS it was 94%; in the experiment with U251 CNS, 95.2%; in the experiment on PC-3 prostate it was 75%. Besides, the growth was 94.1% in the experiment on SK-MEL-5 melanoma; 78.9% with UACC-62 melanoma; 86.5% in the experiment with LOX IMVI melanoma; 110% in the experiment on SK-MEL-28 melanoma; 100% with SK-MEL-2 melanoma; 92.5% in the experiment with EKVX NSCLC. The growth in the experiment on SN12C renal was 97.1%; in the experiment on UO-31 renal, 59.9%; in the experiment on TK-10 renal, 110%; in the experiment on ACHN renal, 100%; with A498 renal it was 77.2%; with CCRF-CEM leukemia it was 54.9%. The growth in the experiment with MOLT-4 leukemia was 57.1%; with SR leukemia it was 65.4%.

On to `O=C(O)c1cn(C2CC2)c2cc(N3CCN(Cc4nnc(Nc5ccccc5)o4)CC3)c(F)cc2c1=O`, for which the growth was 101% in the experiment with HCT-15 colon; 93.8% in the experiment on HT29 colon; 82.2% in the experiment with SNB-75 CNS; 108% in the experiment with SNB-19 CNS; 105% in the experiment with U251 CNS; 105% in the experiment with PC-3 prostate. For the same compound, the growth is 106% in the experiment on SK-MEL-5 melanoma; 100% with UACC-62 melanoma; 87.9% with LOX IMVI melanoma; 100% in the experiment with SK-MEL-28 melanoma; 101% in the experiment on SK-MEL-2 melanoma; 103% in the experiment on EKVX NSCLC. Moreover, the growth is 109% in the experiment with SN12C renal; 92.5% with UO-31 renal; 112% in the experiment with TK-10 renal; 103% in the experiment on ACHN renal; 92.2% with A498 renal; 92% in the experiment on CCRF-CEM leukemia. Besides, the growth in the experiment with MOLT-4 leukemia is 98.5%; with SR leukemia, 97.7%.

`COc1cc(C2CC(c3ccc(Nc4nc(NCCO)nc(NCCO)n4)cc3)=NN2c2cc(Cl)cc(Cl)c2)cc(OC)c1OC` (stereo not given): the growth in the experiment on HCT-15 colon was 16.3%; in the experiment with HT29 colon, -47% (active); in the experiment on SNB-75 CNS it was -14.6% (active); with SNB-19 CNS, 17.4%; in the experiment with U251 CNS, -36.2% (active); with PC-3 prostate, -42.1% (active). Also, the growth in the experiment on SK-MEL-5 melanoma is -45.8% (active); with UACC-62 melanoma it was 2.21% (active); in the experiment with LOX IMVI melanoma, -60.2% (active); in the experiment on SK-MEL-28 melanoma, -70% (active); with SK-MEL-2 melanoma it was 85%; in the experiment on EKVX NSCLC, 35.2%. Moreover, the growth in the experiment on SN12C renal is 13.1%; in the experiment with UO-31 renal it was 49.4%; in the experiment with TK-10 renal it was -25.7% (active); with ACHN renal, 67.3%; in the experiment on A498 renal, 96.8%; in the experiment with CCRF-CEM leukemia, 19.3%. In addition, the figures for the growth in the experiment on MOLT-4 leukemia and with SR leukemia were 16.3% and -9.38% (active), respectively.
